Where a chain is given by its changes, count along the chain named. Whole data set: some 16,000 sequences, median “ka relative to ugcaugu” near 0.096, cut for the highest 2% near 0.35. The entries come from a sample that favours the highest values as a whole.
T1: RBFOX1 RRM RbFoxmut (Fox-RRM*) (Homo sapiens, UniProt Q9NWB1 109-208, R118D;E147R;N151S;E152T)
T1 sequence: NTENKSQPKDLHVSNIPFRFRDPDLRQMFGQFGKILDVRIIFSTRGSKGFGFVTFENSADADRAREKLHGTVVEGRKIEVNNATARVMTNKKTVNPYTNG

B1: UAUUAUG (DNA:RNA)
RNA: GGGAGACCGGAAUUCAGAUUGUCCUAUUAUGUUAAAUCCCGUCGUAGCCACCA
DNA 1: CAATCTGAATTCCGGTCTCCC
DNA 2: TGGTGGCTACGACGGGATT
B2: UAAGUUC (DNA:RNA)
RNA: B1 RNA with U27A, U28G, A29U, G31C
DNA 1: CAATCTGAATTCCGGTCTCCC
DNA 2: TGGTGGCTACGACGGGATT
B3: GGAUAGG (DNA:RNA)
RNA: B1 RNA with U25G, A26G, U27A, U30G
DNA 1: CAATCTGAATTCCGGTCTCCC
DNA 2: TGGTGGCTACGACGGGATT
B4: UUGUAUU (DNA:RNA)
RNA: B1 RNA with A26U, U27G, G31U
DNA 1: CAATCTGAATTCCGGTCTCCC
DNA 2: TGGTGGCTACGACGGGATT
B5: CCCGAGU (DNA:RNA)
RNA: B1 RNA with U25C, A26C, U27C, U28G, U30G, G31U
DNA 1: CAATCTGAATTCCGGTCTCCC
DNA 2: TGGTGGCTACGACGGGATT
B6: UCGCAUC (DNA:RNA)
RNA: B1 RNA with A26C, U27G, U28C, G31C
DNA 1: CAATCTGAATTCCGGTCTCCC
DNA 2: TGGTGGCTACGACGGGATT
B7: UCAGAUC (DNA:RNA)
RNA: B1 RNA with A26C, U27A, U28G, G31C
DNA 1: CAATCTGAATTCCGGTCTCCC
DNA 2: TGGTGGCTACGACGGGATT
B8: UCGCAUG (DNA:RNA)
RNA: B1 RNA with A26C, U27G, U28C
DNA 1: CAATCTGAATTCCGGTCTCCC
DNA 2: TGGTGGCTACGACGGGATT
B9: UCGCGCA (DNA:RNA)
RNA: B1 RNA with A26C, U27G, U28C, A29G, U30C, G31A
DNA 1: CAATCTGAATTCCGGTCTCCC
DNA 2: TGGTGGCTACGACGGGATT
B10: UCGCAGA (DNA:RNA)
RNA: B1 RNA with A26C, U27G, U28C, U30G, G31A
DNA 1: CAATCTGAATTCCGGTCTCCC
DNA 2: TGGTGGCTACGACGGGATT
B11: UCGCAUA (DNA:RNA)
RNA: B1 RNA with A26C, U27G, U28C, G31A
DNA 1: CAATCTGAATTCCGGTCTCCC
DNA 2: TGGTGGCTACGACGGGATT
B12: UGAACAA (DNA:RNA)
RNA: B1 RNA with A26G, U27A, U28A, A29C, U30A, G31A
DNA 1: CAATCTGAATTCCGGTCTCCC
DNA 2: TGGTGGCTACGACGGGATT
B13: AUUUACA (DNA:RNA)
RNA: B1 RNA with U25A, A26U, U30C, G31A
DNA 1: CAATCTGAATTCCGGTCTCCC
DNA 2: TGGTGGCTACGACGGGATT
B14: UGAUGCG (DNA:RNA)
RNA: B1 RNA with A26G, U27A, A29G, U30C
DNA 1: CAATCTGAATTCCGGTCTCCC
DNA 2: TGGTGGCTACGACGGGATT
B15: UUGUGGU (DNA:RNA)
RNA: B1 RNA with A26U, U27G, A29G, U30G, G31U
DNA 1: CAATCTGAATTCCGGTCTCCC
DNA 2: TGGTGGCTACGACGGGATT
B16: ACACGAA (DNA:RNA)
RNA: GGGAGACCGGAAUUCAGAUUGUCCACACGAAUUAAAUCCCGUCGUAGCCACCA
DNA 1: CAATCTGAATTCCGGTCTCCC
DNA 2: TGGTGGCTACGACGGGATT
B17: GCGUAAC (DNA:RNA)
RNA: B16 RNA with A25G, A27G, C28U, G29A, A31C
DNA 1: CAATCTGAATTCCGGTCTCCC
DNA 2: TGGTGGCTACGACGGGATT
B18: GGACGCA (DNA:RNA)
RNA: B16 RNA with A25G, C26G, A30C
DNA 1: CAATCTGAATTCCGGTCTCCC
DNA 2: TGGTGGCTACGACGGGATT
B19: UUAGUGG (DNA:RNA)
RNA: B1 RNA with A26U, U27A, U28G, A29U, U30G
DNA 1: CAATCTGAATTCCGGTCTCCC
DNA 2: TGGTGGCTACGACGGGATT
B20: GUCAUGC (DNA:RNA)
RNA: GGGAGACCGGAAUUCAGAUUGUCCGUCAUGCUUAAAUCCCGUCGUAGCCACCA
DNA 1: CAATCTGAATTCCGGTCTCCC
DNA 2: TGGTGGCTACGACGGGATT
B21: GACAUGC (DNA:RNA)
RNA: B20 RNA with U26A
DNA 1: CAATCTGAATTCCGGTCTCCC
DNA 2: TGGTGGCTACGACGGGATT
B22: GCCAUGC (DNA:RNA)
RNA: B20 RNA with U26C
DNA 1: CAATCTGAATTCCGGTCTCCC
DNA 2: TGGTGGCTACGACGGGATT
B23: GUCCGCU (DNA:RNA)
RNA: B20 RNA with A28C, U29G, G30C, C31U
DNA 1: CAATCTGAATTCCGGTCTCCC
DNA 2: TGGTGGCTACGACGGGATT
B24: GCAUGCU (DNA:RNA)
RNA: B16 RNA with A25G, C28U, A30C, A31U
DNA 1: CAATCTGAATTCCGGTCTCCC
DNA 2: TGGTGGCTACGACGGGATT
B25: GGCAUGC (DNA:RNA)
RNA: B20 RNA with U26G
DNA 1: CAATCTGAATTCCGGTCTCCC
DNA 2: TGGTGGCTACGACGGGATT
B26: CGCAUGC (DNA:RNA)
RNA: B20 RNA with G25C, U26G
DNA 1: CAATCTGAATTCCGGTCTCCC
DNA 2: TGGTGGCTACGACGGGATT
B27: ACAUGCU (DNA:RNA)
RNA: B16 RNA with C28U, A30C, A31U
DNA 1: CAATCTGAATTCCGGTCTCCC
DNA 2: TGGTGGCTACGACGGGATT
B28: GCAUUGC (DNA:RNA)
RNA: B20 RNA with U26C, C27A, A28U
DNA 1: CAATCTGAATTCCGGTCTCCC
DNA 2: TGGTGGCTACGACGGGATT
B29: UCUUCUA (DNA:RNA)
RNA: B1 RNA with A26C, A29C, G31A
DNA 1: CAATCTGAATTCCGGTCTCCC
DNA 2: TGGTGGCTACGACGGGATT
B30: CCUCCAG (DNA:RNA)
RNA: B16 RNA with A25C, A27U, G29C, A31G
DNA 1: CAATCTGAATTCCGGTCTCCC
DNA 2: TGGTGGCTACGACGGGATT
B31: GAACAGU (DNA:RNA)
RNA: B16 RNA with A25G, C26A, G29A, A30G, A31U
DNA 1: CAATCTGAATTCCGGTCTCCC
DNA 2: TGGTGGCTACGACGGGATT

target: T1, RBFOX1 RRM RbFoxmut (Fox-RRM*); assay: EMSA; HiTS-Eq, 1 nM pool, 10 min; buffer printed only for the single-RNA assays: 10 mM Tris pH 7.5, 150 mM NaCl, 3.4 mM EDTA, 0.001% NP-40, 30 C; details: tags: His6 N-terminal (pET28a); label: 5' 32P
In short: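 Purified RbFox RRM, wild type or mutant, was incubated for 10 min in 50 µL with 1 nM of a 5′-radiolabelled RNA pool carrying 7 randomized nucleotides, whose flanks were annealed to DNA oligonucleotides, over a series of increasing protein concentrations. Unbound RNA was resolved on 8% native PAGE, cut out, reverse-transcribed, barcoded by PCR and sequenced on an Illumina HiSeq 2500. Relative association constants were derived from changes in read counts for each RNA species versus the control reaction and normalised to the cognate motif.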

Binder	binding signal
B1	0.158 KA relative to UGCAUGU
B2	0.0634 KA relative to UGCAUGU
B3	0.0913 KA relative to UGCAUGU
B4	0.171 KA relative to UGCAUGU
B5	0.094 KA relative to UGCAUGU
B6	0.597 KA relative to UGCAUGU
B7	0.0785 KA relative to UGCAUGU
B8	1.06 KA relative to UGCAUGU
B9	0.104 KA relative to UGCAUGU
B10	0.0842 KA relative to UGCAUGU
B11	0.125 KA relative to UGCAUGU
B12	0.047 KA relative to UGCAUGU
B13	0.119 KA relative to UGCAUGU
B14	0.141 KA relative to UGCAUGU
B15	0.164 KA relative to UGCAUGU
B16	0.0925 KA relative to UGCAUGU

Binder	binding signal
B17	0.0833 KA relative to UGCAUGU
B18	0.12 KA relative to UGCAUGU
B19	0.0929 KA relative to UGCAUGU
B20	0.19 KA relative to UGCAUGU
B21	0.0819 KA relative to UGCAUGU
B22	0.109 KA relative to UGCAUGU
B23	0.11 KA relative to UGCAUGU
B24	0.736 KA relative to UGCAUGU
B25	0.739 KA relative to UGCAUGU
B26	0.951 KA relative to UGCAUGU
B27	0.102 KA relative to UGCAUGU
B28	0.134 KA relative to UGCAUGU
B29	0.0886 KA relative to UGCAUGU
B30	0.101 KA relative to UGCAUGU
B31	0.0727 KA relative to UGCAUGU
